According to the supplement of paper PMC11732987, “Enantioselective OTUD7B fragment discovery through chemoproteomics screening and high-throughput optimisation” (Communications Chemistry, 2025):

Key:
Assay in all cases: log2 ratio of Biotin-Ahx-Ub-VS probe labelling (fragment/DMSO); higher = less target engagement (more negative = stronger competition), active = hit call of the paper (q ≤ 0.05, log2 ratio ≤ -1)
Conditions in all cases: compound concentration: 200 uM; treatment time: 3 h
USP34 = USP34 (UniProt Q70CQ2)
Chain of USP34 (Q70CQ2 whole entry, the tested form may be a part): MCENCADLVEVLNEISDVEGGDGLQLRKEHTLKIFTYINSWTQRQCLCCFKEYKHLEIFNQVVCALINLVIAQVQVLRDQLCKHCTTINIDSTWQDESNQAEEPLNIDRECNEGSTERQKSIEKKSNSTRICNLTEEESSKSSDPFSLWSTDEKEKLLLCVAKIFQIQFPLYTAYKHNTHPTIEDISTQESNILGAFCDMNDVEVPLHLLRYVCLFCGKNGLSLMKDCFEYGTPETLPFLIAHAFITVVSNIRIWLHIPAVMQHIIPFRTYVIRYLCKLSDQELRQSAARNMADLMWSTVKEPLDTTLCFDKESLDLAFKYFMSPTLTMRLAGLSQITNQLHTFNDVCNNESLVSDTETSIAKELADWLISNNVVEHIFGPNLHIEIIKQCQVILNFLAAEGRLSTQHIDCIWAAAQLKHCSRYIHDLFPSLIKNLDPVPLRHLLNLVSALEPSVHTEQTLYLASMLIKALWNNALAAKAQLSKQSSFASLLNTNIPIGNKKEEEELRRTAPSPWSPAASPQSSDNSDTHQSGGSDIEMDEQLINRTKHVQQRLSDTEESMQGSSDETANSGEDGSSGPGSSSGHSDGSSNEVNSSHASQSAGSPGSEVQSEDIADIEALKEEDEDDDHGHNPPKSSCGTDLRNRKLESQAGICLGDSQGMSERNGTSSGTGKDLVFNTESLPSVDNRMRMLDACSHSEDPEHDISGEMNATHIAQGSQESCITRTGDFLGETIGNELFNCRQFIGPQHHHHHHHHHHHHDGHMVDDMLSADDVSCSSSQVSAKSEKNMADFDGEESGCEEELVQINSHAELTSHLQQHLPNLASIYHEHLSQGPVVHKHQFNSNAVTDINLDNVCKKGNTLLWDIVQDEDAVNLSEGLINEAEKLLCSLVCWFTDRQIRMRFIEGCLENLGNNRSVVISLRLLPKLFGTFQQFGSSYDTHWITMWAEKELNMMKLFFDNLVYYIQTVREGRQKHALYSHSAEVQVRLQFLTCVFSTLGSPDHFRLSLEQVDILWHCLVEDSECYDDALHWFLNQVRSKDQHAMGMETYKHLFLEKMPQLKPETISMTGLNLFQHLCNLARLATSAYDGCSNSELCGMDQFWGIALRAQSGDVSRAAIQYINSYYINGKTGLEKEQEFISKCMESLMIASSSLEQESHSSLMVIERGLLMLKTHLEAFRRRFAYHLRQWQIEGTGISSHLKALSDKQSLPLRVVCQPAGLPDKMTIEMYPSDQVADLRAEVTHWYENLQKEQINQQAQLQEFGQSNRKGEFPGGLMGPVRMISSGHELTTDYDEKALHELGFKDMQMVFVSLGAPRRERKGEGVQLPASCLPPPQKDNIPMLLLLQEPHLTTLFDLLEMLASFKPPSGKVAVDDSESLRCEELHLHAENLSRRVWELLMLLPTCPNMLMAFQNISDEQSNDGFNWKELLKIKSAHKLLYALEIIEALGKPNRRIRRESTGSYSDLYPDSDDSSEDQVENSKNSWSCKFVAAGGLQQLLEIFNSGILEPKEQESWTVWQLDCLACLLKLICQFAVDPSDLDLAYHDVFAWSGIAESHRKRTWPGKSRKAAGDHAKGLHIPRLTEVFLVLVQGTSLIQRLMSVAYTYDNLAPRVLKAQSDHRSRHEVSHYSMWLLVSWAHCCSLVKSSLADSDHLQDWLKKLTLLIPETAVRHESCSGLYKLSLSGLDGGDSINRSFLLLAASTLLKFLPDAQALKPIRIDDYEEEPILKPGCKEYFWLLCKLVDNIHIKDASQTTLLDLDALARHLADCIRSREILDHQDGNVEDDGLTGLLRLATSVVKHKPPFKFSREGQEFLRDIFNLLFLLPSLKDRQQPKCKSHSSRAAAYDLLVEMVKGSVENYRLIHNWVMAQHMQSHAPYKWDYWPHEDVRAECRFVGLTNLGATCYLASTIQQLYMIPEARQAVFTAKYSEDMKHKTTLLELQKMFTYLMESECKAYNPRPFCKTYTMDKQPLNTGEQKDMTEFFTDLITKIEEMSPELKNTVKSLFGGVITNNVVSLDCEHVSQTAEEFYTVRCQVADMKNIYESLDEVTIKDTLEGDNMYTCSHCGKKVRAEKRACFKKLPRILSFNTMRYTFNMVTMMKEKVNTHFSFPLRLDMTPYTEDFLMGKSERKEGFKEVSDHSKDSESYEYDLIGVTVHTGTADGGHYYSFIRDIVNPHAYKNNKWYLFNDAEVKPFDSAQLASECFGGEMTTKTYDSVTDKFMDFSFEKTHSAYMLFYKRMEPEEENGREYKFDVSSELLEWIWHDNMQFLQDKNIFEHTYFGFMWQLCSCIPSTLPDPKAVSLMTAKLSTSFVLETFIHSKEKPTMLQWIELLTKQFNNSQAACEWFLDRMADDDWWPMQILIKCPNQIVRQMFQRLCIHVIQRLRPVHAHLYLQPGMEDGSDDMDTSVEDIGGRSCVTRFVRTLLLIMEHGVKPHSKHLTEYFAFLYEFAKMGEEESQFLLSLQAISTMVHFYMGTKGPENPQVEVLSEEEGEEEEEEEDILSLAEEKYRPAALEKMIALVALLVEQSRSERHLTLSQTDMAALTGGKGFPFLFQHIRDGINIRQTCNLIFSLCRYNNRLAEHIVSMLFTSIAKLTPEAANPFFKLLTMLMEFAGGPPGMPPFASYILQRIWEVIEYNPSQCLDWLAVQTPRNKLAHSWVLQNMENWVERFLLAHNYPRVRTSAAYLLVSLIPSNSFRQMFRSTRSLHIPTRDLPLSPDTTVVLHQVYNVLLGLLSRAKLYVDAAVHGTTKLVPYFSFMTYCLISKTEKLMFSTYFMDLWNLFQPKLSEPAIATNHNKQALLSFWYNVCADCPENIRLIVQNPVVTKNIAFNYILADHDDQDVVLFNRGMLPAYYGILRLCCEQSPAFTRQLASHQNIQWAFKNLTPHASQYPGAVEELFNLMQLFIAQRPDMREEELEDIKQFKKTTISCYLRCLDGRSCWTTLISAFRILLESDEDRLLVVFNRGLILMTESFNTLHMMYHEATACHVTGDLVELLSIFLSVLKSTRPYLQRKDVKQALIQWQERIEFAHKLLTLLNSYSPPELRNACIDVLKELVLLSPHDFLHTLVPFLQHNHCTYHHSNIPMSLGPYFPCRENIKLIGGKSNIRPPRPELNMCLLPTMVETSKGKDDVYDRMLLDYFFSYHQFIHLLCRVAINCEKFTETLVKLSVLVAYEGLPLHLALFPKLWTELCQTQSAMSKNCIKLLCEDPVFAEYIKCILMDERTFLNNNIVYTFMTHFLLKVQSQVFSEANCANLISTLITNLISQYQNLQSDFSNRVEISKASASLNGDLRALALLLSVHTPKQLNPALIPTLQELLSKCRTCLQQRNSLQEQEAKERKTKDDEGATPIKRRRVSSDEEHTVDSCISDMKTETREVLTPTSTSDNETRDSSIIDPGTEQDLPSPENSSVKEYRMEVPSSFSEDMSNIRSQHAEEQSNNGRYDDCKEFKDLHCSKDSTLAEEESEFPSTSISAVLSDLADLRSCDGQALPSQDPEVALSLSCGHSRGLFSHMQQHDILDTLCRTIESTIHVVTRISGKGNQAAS
In short: (§1)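 HEK293T lysate, 495 µg per sample in Tris/CHAPS/IGEPAL buffer with protease inhibitors, was treated in triplicate with fragment at 200 µM or vehicle for 3 h and then with Biotin-Ahx-Ub-VS at 0.5 µM final for 1 h. Labelled DUBs were NeutrAvidin-enriched, digested with LysC and trypsin, and run by diaPASEF LC-MS/MS. Spectronaut label-free quantities were global-median-normalised, and values are average log2 fragment/vehicle ratios by unpaired t-test on proteins with ≥2 unique peptides.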

USP36 = biological target: T1, USP36 (UniProt Q9P275)
T1 sequence (whole entry): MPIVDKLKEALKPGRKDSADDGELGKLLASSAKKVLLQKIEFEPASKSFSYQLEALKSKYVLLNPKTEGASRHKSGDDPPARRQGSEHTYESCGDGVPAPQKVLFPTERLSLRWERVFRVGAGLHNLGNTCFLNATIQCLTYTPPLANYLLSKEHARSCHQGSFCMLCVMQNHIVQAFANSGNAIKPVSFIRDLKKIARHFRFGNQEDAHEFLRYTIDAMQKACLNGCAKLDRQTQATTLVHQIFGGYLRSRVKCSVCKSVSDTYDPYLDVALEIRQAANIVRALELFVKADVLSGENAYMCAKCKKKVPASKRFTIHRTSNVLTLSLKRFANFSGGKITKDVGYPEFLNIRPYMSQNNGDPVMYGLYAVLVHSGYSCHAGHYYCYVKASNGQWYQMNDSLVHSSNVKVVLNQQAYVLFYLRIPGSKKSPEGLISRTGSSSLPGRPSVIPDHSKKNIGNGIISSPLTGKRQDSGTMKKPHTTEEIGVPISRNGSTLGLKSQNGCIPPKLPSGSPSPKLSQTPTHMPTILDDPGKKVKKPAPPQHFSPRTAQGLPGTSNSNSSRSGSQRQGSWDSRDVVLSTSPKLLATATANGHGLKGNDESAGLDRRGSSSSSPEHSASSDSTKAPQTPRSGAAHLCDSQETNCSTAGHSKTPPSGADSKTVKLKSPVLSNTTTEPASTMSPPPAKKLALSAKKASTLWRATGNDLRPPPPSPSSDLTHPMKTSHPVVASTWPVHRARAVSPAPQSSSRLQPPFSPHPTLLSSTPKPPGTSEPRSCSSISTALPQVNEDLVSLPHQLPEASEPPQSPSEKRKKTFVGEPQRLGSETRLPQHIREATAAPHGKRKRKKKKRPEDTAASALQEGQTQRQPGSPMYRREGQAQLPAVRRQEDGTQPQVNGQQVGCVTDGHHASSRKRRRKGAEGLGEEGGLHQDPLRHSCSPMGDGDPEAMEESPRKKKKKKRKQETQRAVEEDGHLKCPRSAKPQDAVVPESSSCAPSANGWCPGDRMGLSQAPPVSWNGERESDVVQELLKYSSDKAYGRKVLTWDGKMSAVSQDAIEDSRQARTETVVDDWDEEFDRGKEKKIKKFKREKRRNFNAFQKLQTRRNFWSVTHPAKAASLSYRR
In short: as §1

USP38 = biological target: T2, USP38 (UniProt Q8NB14)
T2 sequence (whole entry): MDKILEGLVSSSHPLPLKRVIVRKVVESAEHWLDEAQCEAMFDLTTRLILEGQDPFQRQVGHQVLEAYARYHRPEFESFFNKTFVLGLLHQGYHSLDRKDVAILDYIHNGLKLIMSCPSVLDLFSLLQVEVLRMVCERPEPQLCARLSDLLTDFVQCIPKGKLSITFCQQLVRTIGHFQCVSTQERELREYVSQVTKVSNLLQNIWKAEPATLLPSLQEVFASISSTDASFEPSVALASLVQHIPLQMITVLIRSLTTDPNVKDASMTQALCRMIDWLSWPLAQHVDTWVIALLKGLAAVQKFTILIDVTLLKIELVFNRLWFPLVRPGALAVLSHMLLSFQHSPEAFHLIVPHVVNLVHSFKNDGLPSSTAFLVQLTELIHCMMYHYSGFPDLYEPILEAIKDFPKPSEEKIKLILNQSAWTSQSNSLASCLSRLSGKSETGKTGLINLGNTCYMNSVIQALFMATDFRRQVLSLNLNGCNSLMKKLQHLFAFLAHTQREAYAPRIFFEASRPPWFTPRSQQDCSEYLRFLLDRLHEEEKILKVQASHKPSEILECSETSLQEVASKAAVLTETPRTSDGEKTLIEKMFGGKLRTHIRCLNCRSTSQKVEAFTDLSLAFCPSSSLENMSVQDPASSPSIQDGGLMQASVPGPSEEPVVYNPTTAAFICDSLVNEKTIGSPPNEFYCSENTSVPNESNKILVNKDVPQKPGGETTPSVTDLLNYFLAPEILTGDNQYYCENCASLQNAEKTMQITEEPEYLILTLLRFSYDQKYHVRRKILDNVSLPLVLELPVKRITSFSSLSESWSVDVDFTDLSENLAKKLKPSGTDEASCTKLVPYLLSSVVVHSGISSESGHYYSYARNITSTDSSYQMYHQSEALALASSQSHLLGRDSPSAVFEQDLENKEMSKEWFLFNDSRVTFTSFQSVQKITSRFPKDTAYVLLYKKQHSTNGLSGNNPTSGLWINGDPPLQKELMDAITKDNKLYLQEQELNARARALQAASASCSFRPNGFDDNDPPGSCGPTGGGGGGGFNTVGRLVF
In short: as §1

USP39 = biological target: T3, USP39 (UniProt Q53GS9)
T3 sequence (whole entry): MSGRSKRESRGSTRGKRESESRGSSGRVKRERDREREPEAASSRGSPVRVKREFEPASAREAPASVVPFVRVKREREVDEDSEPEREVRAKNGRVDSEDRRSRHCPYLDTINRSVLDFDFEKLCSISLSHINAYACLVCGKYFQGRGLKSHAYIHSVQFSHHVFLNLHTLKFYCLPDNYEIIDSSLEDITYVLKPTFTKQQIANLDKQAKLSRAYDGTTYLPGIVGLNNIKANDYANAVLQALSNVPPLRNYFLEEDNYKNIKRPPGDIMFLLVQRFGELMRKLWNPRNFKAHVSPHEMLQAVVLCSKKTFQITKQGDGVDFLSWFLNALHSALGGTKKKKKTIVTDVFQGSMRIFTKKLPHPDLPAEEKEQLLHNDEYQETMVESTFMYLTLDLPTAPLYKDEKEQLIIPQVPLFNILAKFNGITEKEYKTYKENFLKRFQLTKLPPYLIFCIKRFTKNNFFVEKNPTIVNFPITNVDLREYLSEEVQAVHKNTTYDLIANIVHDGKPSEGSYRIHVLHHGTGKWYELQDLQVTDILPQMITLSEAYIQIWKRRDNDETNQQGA
In short: as §1

USP4 = biological target: T4, USP4 (UniProt Q13107)
T4 sequence (whole entry): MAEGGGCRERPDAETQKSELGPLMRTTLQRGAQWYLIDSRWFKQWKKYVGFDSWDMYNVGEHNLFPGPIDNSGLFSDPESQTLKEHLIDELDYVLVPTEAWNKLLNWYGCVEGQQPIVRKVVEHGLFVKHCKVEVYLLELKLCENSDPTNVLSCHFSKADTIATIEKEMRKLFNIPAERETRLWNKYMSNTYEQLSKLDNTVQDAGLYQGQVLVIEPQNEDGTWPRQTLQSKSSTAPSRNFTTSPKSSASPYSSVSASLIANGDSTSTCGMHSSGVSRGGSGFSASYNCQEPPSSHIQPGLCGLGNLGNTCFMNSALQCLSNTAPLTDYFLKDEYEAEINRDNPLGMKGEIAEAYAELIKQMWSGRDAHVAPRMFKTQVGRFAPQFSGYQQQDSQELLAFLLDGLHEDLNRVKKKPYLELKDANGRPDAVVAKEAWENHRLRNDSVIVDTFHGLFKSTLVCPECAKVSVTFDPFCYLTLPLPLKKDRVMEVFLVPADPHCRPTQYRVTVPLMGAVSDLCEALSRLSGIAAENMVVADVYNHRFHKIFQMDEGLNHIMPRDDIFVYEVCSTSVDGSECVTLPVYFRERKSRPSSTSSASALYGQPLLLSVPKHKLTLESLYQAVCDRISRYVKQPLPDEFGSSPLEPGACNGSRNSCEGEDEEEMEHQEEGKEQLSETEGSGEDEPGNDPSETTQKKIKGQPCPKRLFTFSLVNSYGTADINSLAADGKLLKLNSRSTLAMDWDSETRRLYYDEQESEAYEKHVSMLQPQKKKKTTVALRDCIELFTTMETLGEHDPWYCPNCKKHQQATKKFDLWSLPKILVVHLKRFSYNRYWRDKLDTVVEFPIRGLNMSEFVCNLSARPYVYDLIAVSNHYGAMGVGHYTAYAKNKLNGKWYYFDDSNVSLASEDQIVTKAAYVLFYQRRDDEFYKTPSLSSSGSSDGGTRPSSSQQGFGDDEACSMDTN
In short: as §1

Measured: log2 ratio of Biotin-Ahx-Ub-VS probe labelling

Cc1ncc2c(n1)CCN(C(=O)CCl)C2
inactive: USP34 -0.14 | USP36 -0.0392 | USP38 -0.067 | USP39 0.0209 | USP4 -0.35
